The panel holds about 83,000 compounds, 20% with a hit somewhere; the sample as a whole holds those more often.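 96-well plates, one dose, 48 hours. Percent growth reported; active if below 10.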 Activity calls are given as the source filed them.
Columns and labels:
Assay in all cases: NCI-60 one-dose screen, 48 h (100 = growth as untreated, 0 = no growth, -100 = all killed)
Details in all cases: 10 µM unless noted
[1] = test system: SR leukemia
[2] = test system: RPMI-8226 leukemia
[3] = test system: OVCAR-8 ovarian
[4] = test system: OVCAR-5 ovarian
[5] = test system: OVCAR-4 ovarian
[6] = test system: SK-OV-3 ovarian
[7] = test system: IGROV1 ovarian
[8] = test system: OVCAR-3 ovarian
[9] = test system: HS 578T breast
[10] = test system: NCI/ADR-RES ovarian
[11] = test system: T-47D breast
[12] = test system: BT-549 breast
[13] = test system: MDA-MB-435 melanoma
[14] = test system: SW-620 colon
[15] = test system: MCF7 breast
[16] = test system: HCT-116 colon
[17] = test system: HCC-2998 colon
[18] = test system: KM12 colon
[19] = test system: MDA-MB-468 breast

Measured: growth

O=C(COc1ccc2c(c1)CCCC(=O)N2)NCc1ccccc1
active: [13] 3.41%
inactive: [1] 27.6% | [2] 94.9% | [3] 99.5% | [4] 101% | [5] 92% | [6] 89.5% | [7] 111% | [8] 85.4% | [9] 94.2% | [10] 80.2% | [11] 95.7% | [12] 104% | [14] 60.9% | [15] 59.3% | [16] 93.5% | [17] 95.9% | [18] 58.9% | [19] 28.8%

Cc1cc(C)cc(NC(=O)Cn2cc(COn3nnc4ccccc43)nn2)c1
inactive: [1] 90.1% | [2] 108% | [3] 104% | [4] 102% | [5] 109% | [6] 103% | [7] 104% | [8] 129% | [9] 102% | [10] 102% | [11] 100% | [12] 108% | [13] 100% | [14] 115% | [15] 99.5% | [16] 103% | [17] 104% | [18] 114% | [19] 98.7%

CCCCCCn1c(O)c(N=Nc2nc(-c3cc4ccccc4oc3=O)cs2)c2ccccc21
inactive: [1] 12% | [2] 60.9% | [3] 34.1% | [6] 96.9% | [9] 60.5% | [10] 50.2% | [13] 26.3% | [14] 56.2% | [17] 37.8% | [18] 13.6% | [19] 45.3%
active: [4] -53.2% | [5] -48.2% | [7] -62.4% | [8] -94.9% | [11] -12% | [12] -20.5% | [15] -18% | [16] -51.7%

CCCCCCCS(=O)(=O)N1CCCC(C(=O)Nc2nc3ccc(NC(=O)c4ccc(F)c(OC)c4F)cc3s2)C1 (stereo not drawn)
inactive: [1] 60.6% | [2] 41.3% | [4] 65.1% | [5] 29.8% | [6] 57.4% | [7] 60.3% | [8] 40.2% | [9] 25.2% | [10] 46.8% | [11] 41.9% | [12] 55.8% | [13] 72.2% | [14] 64.6% | [15] 27.6% | [16] 25.1% | [17] 58.2% | [18] 63.8%
active: [3] 6.24% | [19] -4.4%

CC1[C@H]2[C@H](C[C@H]3[C@@H]4CC=C5c6sc(Nc7ccccc7F)nc6CC[C@]5(C)[C@H]4CC[C@@]32C)O[C@]12CC[C@@H](C)CO2 (stereo partly drawn)
active: [1] 4.49% | [2] -16.2% | [3] -83.4% | [4] -67.1% | [5] -42.9% | [6] -19.5% | [7] -37.6% | [8] -74.3% | [9] -16.1% | [10] -33.9% | [11] -60.2% | [13] -83.5% | [14] -75.4% | [15] -66.8% | [16] -94.3% | [17] -82.1% | [18] -90.7% | [19] -63.1%
inactive: [12] 55.2%

C=C1CCC2C3(C)COC(c4cccs4)OC3CCC2(C)C1CC(Sc1ccccc1)C1=CCOC1=O (stereo not drawn)
active: [10] 2.64%
inactive: [1] 46.1% | [2] 16.1% | [3] 66% | [4] 102% | [5] 83.6% | [6] 131% | [7] 95.5% | [8] 86.1% | [9] 112% | [11] 82.3% | [12] 25.8% | [13] 87.2% | [14] 80% | [15] 38.2% | [16] 32.4% | [17] 81.5% | [18] 89.2% | [19] 90.5%

C#CCOc1cc(N(CC)CC)ccc1C(C(=O)NC(C)(C)C)N(C(=O)C1CCc2cc(F)ccc2O1)c1ccc(Br)cc1 (stereo not drawn)
inactive: [1] 54% | [2] 44.7% | [3] 89.3% | [4] 87.1% | [5] 82.3% | [6] 95.3% | [7] 80.2% | [8] 107% | [9] 88.3% | [10] 89.4% | [11] 71.3% | [12] 75% | [13] 69.9% | [14] 77.9% | [15] 52.8% | [16] 35.6% | [17] 100% | [18] 60.4% | [19] 61.2%

CCOC(=O)C1=C(N)N(c2ccccc2)C2=C(C(=O)CC(C)(C)C2)C1c1ccccc1Cl (stereo not drawn)
inactive: [1] 32.5% | [2] 22.5% | [3] 83.6% | [4] 86.8% | [5] 74.6% | [6] 90.1% | [7] 92% | [8] 62.7% | [9] 93.4% | [10] 74% | [11] 52% | [12] 78.6% | [13] 73.1% | [14] 74.6% | [15] 56.5% | [16] 41.3% | [17] 85.6% | [18] 58.4% | [19] 50.2%

Cn1cc(-c2cc3nc(-c4c[nH]c5ccc(Br)cc45)cc(N)n3n2)c2ccccc21
active: [1] 2.66% | [2] -10.1% | [3] -85.1% | [4] -86.1% | [5] -57% | [6] -66.5% | [7] -57.2% | [8] -40% | [9] -22.5% | [10] -32.8% | [11] -60.8% | [12] -63.6% | [13] -88.6% | [14] -63.5% | [15] -87.2% | [16] -90.6% | [17] -82.4% | [18] -83% | [19] -70.3%

C/C(=N\N=C1/C(=O)Nc2ccc(Cl)cc21)c1ccc2c(c1)Nc1ccccc1S2
active: [3] -15.6% | [7] -8.9% | [8] -66.9% | [9] 9.82% | [10] -28.3% | [12] -32.1% | [13] -35.2% | [14] -27.8% | [15] -9.38% | [16] -43% | [17] -48.2% | [18] -79.3% | [19] 2.73%
inactive: [1] 11.4% | [2] 10.8% | [4] 15.8% | [5] 15.7% | [6] 50.4% | [11] 11.9%

COc1ccc(-c2nc3ccc(C(=O)NN4C(=O)c5ccc([N+](=O)[O-])cc5C4=O)cc3[nH]2)cc1
inactive: [1] 89.1% | [2] 80.9% | [3] 97.5% | [4] 88.6% | [5] 101% | [6] 94.8% | [7] 101% | [8] 115% | [9] 104% | [10] 102% | [11] 97% | [12] 105% | [13] 98.3% | [14] 101% | [15] 83% | [16] 102% | [17] 108% | [18] 101% | [19] 89.7%

S=C(Nc1ccc(OCc2nc3ccccc3[nH]2)cc1)NC1CCCCC1
inactive: [1] 105% | [2] 101% | [3] 95.1% | [4] 117% | [5] 102% | [6] 108% | [7] 107% | [8] 123% | [9] 102% | [10] 106% | [11] 88.5% | [12] 109% | [13] 105% | [14] 120% | [15] 75.3% | [16] 102% | [17] 111% | [18] 82.1% | [19] 107%
